Measured values taken from the supplement of paper PMC6555819.

What was measured:
Test in all cases: PBM binding z-score (relative to random genomic background probes); higher = stronger binding; sequences stand for … in GC…GCGATTGACAGCGTAGAATGAAGG
[1] = system: FXR:RXRa (NR concentration 270 nM, RXRa partner concentration 90 nM)
Procedure, shortened: (§1)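 Custom Agilent 4×180K protein-binding microarrays carried double-stranded probes, each with a 34-nt variable region. These regions held direct-repeat seeds, single-nucleotide variants, half-site ablations and random human genomic background sequences. Ligand-free nuclear receptor dimers were incubated on the arrays for 1 h, antibodies against each partner (one per run) detected binding, and scanned fluorescence was regression-normalized. Binding z-scores take the random background probes as reference.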

[2] = system: LXRa:RXRa (NR concentration 270 nM, RXRa partner concentration 90 nM)
Procedure, shortened: as §1

[3] = system: LXRa homodimer (NR concentration 270 nM)
Procedure, shortened: as §1

[4] = system: LXRb:RXRa (NR concentration 270 nM, RXRa partner concentration 90 nM)
Procedure, shortened: as §1

[5] = system: LXRb homodimer (NR concentration 270 nM)
Procedure, shortened: as §1

[6] = system: PPARa:RXRa (NR concentration 270 nM, RXRa partner concentration 90 nM)
Procedure, shortened: as §1

[7] = system: PPARg:RXRa (NR concentration 180 nM, RXRa partner concentration 90 nM)
Procedure, shortened: as §1

[8] = system: PPARg:RXRa 270nM:90nM, anti-RXR (NR concentration 270 nM, RXRa partner concentration 90 nM)
Procedure, shortened: as §1

[9] = system: PPARg:RXRa 30nM:10nM, anti-RXR (NR concentration 30 nM, RXRa partner concentration 10 nM)
Procedure, shortened: as §1

[10] = system: PPARg:RXRa 90nM:30nM, anti-RXR (NR concentration 90 nM, RXRa partner concentration 30 nM)
Procedure, shortened: as §1

ATTTCTAGGTAAGACTCAGTTCAGTGAAGAACGC
PBM binding z-score [1]: 0.897 | PBM binding z-score [2]: 0.946 | PBM binding z-score [3]: 0.909 | PBM binding z-score [4]: 0.543 | PBM binding z-score [5]: 1.31 | PBM binding z-score [6]: 0.972 | PBM binding z-score [7]: 0.289 | PBM binding z-score [8]: 0.947 | PBM binding z-score [9]: 0.807 | PBM binding z-score [10]: 0.822

CCTCACGGGTCACTGACAGGTTATAGCATTTGGA
PBM binding z-score [1]: 4.72 | PBM binding z-score [2]: 3.72 | PBM binding z-score [3]: 0.511 | PBM binding z-score [4]: 3.24 | PBM binding z-score [5]: -0.196 | PBM binding z-score [6]: 4.66 | PBM binding z-score [7]: 3.37 | PBM binding z-score [8]: 3.34 | PBM binding z-score [9]: 0.625 | PBM binding z-score [10]: 1.85

CCTGCTGGGCCATCAGGTCATTGATATCAACGTT
PBM binding z-score [1]: 1.15 | PBM binding z-score [2]: 0.86 | PBM binding z-score [3]: 0.504 | PBM binding z-score [4]: 1.18 | PBM binding z-score [5]: -0.89 | PBM binding z-score [6]: 1.73 | PBM binding z-score [7]: 0.432 | PBM binding z-score [8]: 1.06 | PBM binding z-score [9]: -0.123 | PBM binding z-score [10]: 0.467

CAAACTAGGTCACAGAAGTCAAAGTCCGTGCGTA
PBM binding z-score [1]: 4.23 | PBM binding z-score [2]: 3.17 | PBM binding z-score [3]: 0.883 | PBM binding z-score [4]: 2.77 | PBM binding z-score [5]: 0.529 | PBM binding z-score [6]: 5.49 | PBM binding z-score [7]: 8.96 | PBM binding z-score [8]: 7.26 | PBM binding z-score [9]: 5.36 | PBM binding z-score [10]: 6.93

CCTAGTTGGTCAAGGTCACTCACGCTATAGGTAC
PBM binding z-score [1]: 3.8 | PBM binding z-score [2]: 3.42 | PBM binding z-score [3]: 1.94 | PBM binding z-score [4]: 3.17 | PBM binding z-score [5]: 0.615 | PBM binding z-score [6]: 3.67 | PBM binding z-score [7]: 2.44 | PBM binding z-score [8]: 3.08 | PBM binding z-score [9]: 0.743 | PBM binding z-score [10]: 2.05

TCATATAGGTAAAAGGTGAAAGTAGGTGTGGTAA
PBM binding z-score [1]: 2.28 | PBM binding z-score [2]: 2.13 | PBM binding z-score [3]: 0.449 | PBM binding z-score [4]: 2.3 | PBM binding z-score [5]: 0.226 | PBM binding z-score [6]: 5.4 | PBM binding z-score [7]: 9.14 | PBM binding z-score [8]: 8.72 | PBM binding z-score [9]: 8.11 | PBM binding z-score [10]: 9.43

TCGAGTAGGTTGGTCGGGGCATTCAGCCAACATA
PBM binding z-score [1]: 0.0024 | PBM binding z-score [2]: -0.387 | PBM binding z-score [3]: -0.443 | PBM binding z-score [4]: -0.0412 | PBM binding z-score [5]: -0.299 | PBM binding z-score [6]: 0.0379 | PBM binding z-score [7]: -0.696 | PBM binding z-score [8]: 0.116 | PBM binding z-score [9]: 0.981 | PBM binding z-score [10]: 0.513

CCTTACGGGTCACGAGGATATAGCACGACGAGCG
PBM binding z-score [1]: 6.44 | PBM binding z-score [2]: 4.11 | PBM binding z-score [3]: 0.0313 | PBM binding z-score [4]: 3.62 | PBM binding z-score [5]: -0.175 | PBM binding z-score [6]: 5.81 | PBM binding z-score [7]: 6.65 | PBM binding z-score [8]: 6.23 | PBM binding z-score [9]: 2.94 | PBM binding z-score [10]: 4.99

ATCGGAAGGTCGAAGGTGAGTATACCCACCCGAA
PBM binding z-score [1]: 2.14 | PBM binding z-score [2]: 1.54 | PBM binding z-score [3]: -0.0479 | PBM binding z-score [4]: 1.23 | PBM binding z-score [5]: -0.0206 | PBM binding z-score [6]: 3.18 | PBM binding z-score [7]: 3.05 | PBM binding z-score [8]: 3.84 | PBM binding z-score [9]: 1.55 | PBM binding z-score [10]: 3.07

CGAACGAGGGCATGAGTTGATAGTAAATGCCGAT
PBM binding z-score [1]: 0.719 | PBM binding z-score [2]: 0.489 | PBM binding z-score [3]: -0.433 | PBM binding z-score [4]: 0.273 | PBM binding z-score [5]: -0.709 | PBM binding z-score [6]: 1.27 | PBM binding z-score [7]: 1.45 | PBM binding z-score [8]: 1.26 | PBM binding z-score [9]: 0.122 | PBM binding z-score [10]: 0.578

CCTGCTAGGTCATGGTCAGCTTATCTACAGTATG
PBM binding z-score [1]: 3.54 | PBM binding z-score [2]: 2.53 | PBM binding z-score [3]: 0.0847 | PBM binding z-score [4]: 1.71 | PBM binding z-score [5]: -0.512 | PBM binding z-score [6]: 3.19 | PBM binding z-score [7]: 2.2 | PBM binding z-score [8]: 2.64 | PBM binding z-score [9]: 0.566 | PBM binding z-score [10]: 1.77

AATACAGGGTCACTAGGCCAGAGTAGGTACGAAT
PBM binding z-score [1]: 6.37 | PBM binding z-score [2]: 5.07 | PBM binding z-score [3]: 0.678 | PBM binding z-score [4]: 3.95 | PBM binding z-score [5]: 0.879 | PBM binding z-score [6]: 6.03 | PBM binding z-score [7]: 8.23 | PBM binding z-score [8]: 6.72 | PBM binding z-score [9]: 3.56 | PBM binding z-score [10]: 5.66

TCTTGTACATCAAAGGTTAAGAAAGCCGAAGCCT
PBM binding z-score [1]: 1.52 | PBM binding z-score [2]: 2.15 | PBM binding z-score [3]: 0.446 | PBM binding z-score [4]: 2 | PBM binding z-score [5]: 0.657 | PBM binding z-score [6]: 2.92 | PBM binding z-score [7]: 2.52 | PBM binding z-score [8]: 4.42 | PBM binding z-score [9]: 3.95 | PBM binding z-score [10]: 4.35

CGTCCAAGGTCAATGCTAGGTCAGTGACAGCATT
PBM binding z-score [1]: 6.74 | PBM binding z-score [2]: 5.78 | PBM binding z-score [3]: 2.73 | PBM binding z-score [4]: 4.19 | PBM binding z-score [5]: 1.14 | PBM binding z-score [6]: 5.31 | PBM binding z-score [7]: 4.11 | PBM binding z-score [8]: 4.64 | PBM binding z-score [9]: 1.38 | PBM binding z-score [10]: 3.44

CCTACTAGTTGACCATAAGGGCAACCGAAGCTCG
PBM binding z-score [1]: 0.832 | PBM binding z-score [2]: 0.281 | PBM binding z-score [3]: 0.276 | PBM binding z-score [4]: 0.306 | PBM binding z-score [5]: 0.518 | PBM binding z-score [6]: 0.516 | PBM binding z-score [7]: 0.418 | PBM binding z-score [8]: 0.311 | PBM binding z-score [9]: -0.164 | PBM binding z-score [10]: 0.0805

GCAGACAGGTGAAACGCAGGTTACTCAGGGTGGC
PBM binding z-score [1]: -0.0153 | PBM binding z-score [2]: 0.86 | PBM binding z-score [3]: -0.533 | PBM binding z-score [4]: 0.216 | PBM binding z-score [5]: -0.875 | PBM binding z-score [6]: 1.06 | PBM binding z-score [7]: 0.535 | PBM binding z-score [8]: 0.0459 | PBM binding z-score [9]: -0.6 | PBM binding z-score [10]: -0.266

CCTGCTGGGCCAAAAAGGTCATTGATGCCGATAA
PBM binding z-score [1]: 3.7 | PBM binding z-score [2]: 4.03 | PBM binding z-score [3]: 2.82 | PBM binding z-score [4]: 4.04 | PBM binding z-score [5]: 0.015 | PBM binding z-score [6]: 4.34 | PBM binding z-score [7]: 1.24 | PBM binding z-score [8]: 2.72 | PBM binding z-score [9]: 0.205 | PBM binding z-score [10]: 1.65

TCTTGTAGATCTATAGAGGTTAAGAAAGTGCGCT
PBM binding z-score [1]: 0.449 | PBM binding z-score [2]: 3.17 | PBM binding z-score [3]: 0.171 | PBM binding z-score [4]: 1.78 | PBM binding z-score [5]: -0.194 | PBM binding z-score [6]: 1.81 | PBM binding z-score [7]: 0.274 | PBM binding z-score [8]: 1.62 | PBM binding z-score [9]: 2.58 | PBM binding z-score [10]: 2.23

TCATATAGGTAAACAGGTGAAAATCCGTAAGTTA
PBM binding z-score [1]: 1.24 | PBM binding z-score [2]: 1.11 | PBM binding z-score [3]: 0.438 | PBM binding z-score [4]: 1.28 | PBM binding z-score [5]: 0.151 | PBM binding z-score [6]: 2.23 | PBM binding z-score [7]: 2.95 | PBM binding z-score [8]: 3.15 | PBM binding z-score [9]: 4.38 | PBM binding z-score [10]: 3.6

CCTGCTAGGTGAATGGTCAGCTAAAGCAGCTCGC
PBM binding z-score [1]: -0.48 | PBM binding z-score [2]: -0.375 | PBM binding z-score [3]: -0.807 | PBM binding z-score [4]: -0.625 | PBM binding z-score [5]: -0.989 | PBM binding z-score [6]: 1.25 | PBM binding z-score [7]: 2.89 | PBM binding z-score [8]: 4.11 | PBM binding z-score [9]: 2.1 | PBM binding z-score [10]: 3.81

ATCTCTAGGTAACCACGTTCAGTGAATGCCGAAC
PBM binding z-score [1]: -0.0584 | PBM binding z-score [2]: -0.141 | PBM binding z-score [3]: 0.335 | PBM binding z-score [4]: -0.0295 | PBM binding z-score [5]: 0.814 | PBM binding z-score [6]: 0.308 | PBM binding z-score [7]: 0.571 | PBM binding z-score [8]: 0.503 | PBM binding z-score [9]: 0.0771 | PBM binding z-score [10]: 0.0954

TTACCAAGGTGATAGGTCGTTGATGCACGCCTTG
PBM binding z-score [1]: 0.534 | PBM binding z-score [2]: 0.702 | PBM binding z-score [3]: -0.126 | PBM binding z-score [4]: 0.514 | PBM binding z-score [5]: -0.482 | PBM binding z-score [6]: 2.84 | PBM binding z-score [7]: 4.06 | PBM binding z-score [8]: 5.47 | PBM binding z-score [9]: 3.82 | PBM binding z-score [10]: 5.61

ATCTCTTGGTAACCAAGTTCAGTGAATGCCGAAC
PBM binding z-score [1]: 0.478 | PBM binding z-score [2]: 1.31 | PBM binding z-score [3]: 0.59 | PBM binding z-score [4]: 1.22 | PBM binding z-score [5]: 0.681 | PBM binding z-score [6]: 0.472 | PBM binding z-score [7]: 0.0645 | PBM binding z-score [8]: 0.369 | PBM binding z-score [9]: -0.134 | PBM binding z-score [10]: 0.145
